PubChem BioAssay AID411 (National Center for Advancing Translational Sciences (NCATS), 2006)
Where “and” joins values, the source holds several entries; their conditions need not be identical. Equal entries are not always repeated. Hit rate of the full screen: of about 72,000 compounds, about 1,600 (2.2%) were called active. Entries that show only a call come without a potency. The full list was thinned out, with actives kept by preference. A number with no mark means an inactive call. The call rests on the fitted dose curve; in most records, active means well fitted inhibition curve with a large enough effect; inconclusive means small, poorly fitted or top-dose-only effect; inactive means flat fitted curve, though single readings scatter.

Each compound was assayed against Luciferin 4-monooxygenase (Photinus pyralis) (UniProt P08659) (assay: qHTS Assay for Inhibitors of Firefly Luciferase). Conditions: purified firefly luciferase, luminescence, 8 min; series mostly up to 57.1 µM.
Method in brief: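 Firefly luciferase (PKLight detection mix) with 10 uM ATP in pH 7.2 imidazole buffer (KCl, MgCl2, Tween 20, BSA). Compounds tested across a concentration series (qHTS). Luminescence read after 8 min at ambient temperature.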
Further: nearly all actives have a fitted effect of over 40% in size.
Potency means the concentration at half of the fitted maximal effect.

Luciferin 4-monooxygenase (Photinus pyralis), sequence (P08659 whole entry, looked up): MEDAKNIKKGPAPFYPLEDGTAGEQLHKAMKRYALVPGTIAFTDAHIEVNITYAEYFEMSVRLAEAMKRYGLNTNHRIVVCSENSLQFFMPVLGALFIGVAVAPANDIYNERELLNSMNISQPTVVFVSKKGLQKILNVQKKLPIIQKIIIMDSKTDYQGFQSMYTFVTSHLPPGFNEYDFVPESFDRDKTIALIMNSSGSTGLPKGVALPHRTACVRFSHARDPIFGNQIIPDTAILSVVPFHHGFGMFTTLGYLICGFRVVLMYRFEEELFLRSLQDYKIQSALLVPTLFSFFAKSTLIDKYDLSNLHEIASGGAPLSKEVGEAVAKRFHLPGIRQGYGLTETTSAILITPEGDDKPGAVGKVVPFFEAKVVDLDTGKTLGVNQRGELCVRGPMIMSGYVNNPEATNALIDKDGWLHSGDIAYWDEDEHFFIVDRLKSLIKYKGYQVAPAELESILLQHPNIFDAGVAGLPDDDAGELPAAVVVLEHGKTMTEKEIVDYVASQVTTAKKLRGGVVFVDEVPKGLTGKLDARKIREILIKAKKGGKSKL

| Structure (SMILES) | Potency | activity change, negative = inhibition |
| --- | --- | --- |
| O=C(c1ccc2c(c1)OCCO2)C1CCN(S(=O)(=O)c2cccc(F)c2)CC1 | inactive | – |
| COc1ccccc1N1CCN(C(=O)c2cc(-c3ccc(Br)cc3)on2)CC1 | inactive | – |
| CCC(=O)Oc1cccc(C(=O)Nc2ccc(-c3nnc(-c4ccco4)o3)cc2)c1 | inactive | – |
| COCCNc1ccnc(-c2cccc(NS(C)(=O)=O)c2)n1 | – | 0.411% [at 2.29 µM] |
| O=C(Nc1ccncc1)c1cc2ccccc2o1 | 20 µM (active) | – |
| CCOC(=O)c1[nH]c2ccc(OC)cc2c1NC(=O)N1CCOCC1 | inactive | – |
| CCCC(=O)N1c2ccc(-c3csc(N)n3)cc2CC1C (stereo not given) | 12.6 µM (active) | – |
| c1coc(-c2nc3nc4ccccc4n3nc2-c2ccco2)c1 | inactive | – |
| CCc1ccccc1NC1c2ccccc2C(=O)N1c1cccnc1 (stereo not given) | inactive | – |
| O=C1C=C(NCCNc2c(F)c(F)c(CO)c(F)c2F)CCC1 | inactive | – |
| CCCCCC(=O)Nc1ccc2oc(-c3ccncc3)nc2c1 | inactive | – |
| C(=C\c1ccccc1)/CSc1nnc(-c2cccnc2)n1Cc1ccco1 | inactive | – |
| COc1ccc(NC2CC(=O)N(C)C2=O)cc1 (stereo not given) | inactive | – |
| CCCCc1nc2c(=O)[nH]c3ccccc3c2o1 | inactive | – |
| O=C1CCC(C(=O)Nc2ccc(OC(F)F)cc2)N1 (stereo not given) | inactive | – |
| CCCC(=O)N(CCc1ccccc1)Cc1nc2ccccc2c(=O)[nH]1 | inactive | – |
| COC(=O)c1cn(C)c2ccc(S(=O)(=O)N3CC(C)CC(C)C3)cc2c1=O (stereo not given) | inactive | – |
| CCOC(=O)C1CCN(C(c2cc3cc(C)cc(C)c3[nH]c2=O)c2nnnn2C2CCCCC2)CC1 (stereo not given) | inactive | – |
| O=S(=O)(Nc1ccccn1)c1ccc(Oc2ccccc2)cc1 | inactive | – |
| CCOP1(=O)C=C(C(C)(C)C)OC1c1ccc(F)cc1 (stereo not given) | inactive | – |
| c1ccc(-c2[nH]ncc2-c2nc3ccccc3[nH]2)cc1 | inactive | – |
| CCOC(=O)C1C(=O)C=C(c2ccc(OC)cc2)CC1c1ccco1 (stereo not given) | 25.1 µM (active) | – |

| Structure (SMILES) | Potency | activity change, negative = inhibition |
| --- | --- | --- |
| CCn1nc(C(=O)OCC(=O)N2c3ccccc3CC2C)c2ccccc2c1=O (stereo not given) | inactive | – |
| Cc1cccc(NC(=O)COc2ccc(Br)cc2C)n1 | 10 µM (active) | – |
| Cc1ccnc(N2C(=O)c3ccccc3C2Nc2ccc3c(c2)OCCO3)c1 (stereo not given) | inactive | – |
| CCOc1ccc(NCCC(=O)c2ccc3c(c2)OCO3)cc1 | inactive | – |
| O=C(CSc1nc2c(cnn2-c2ccc(F)cc2)c(=O)[nH]1)N1CCCCCC1 | inactive | – |
| O=C(O)CS(=O)c1ccc2c3c(cccc13)C(=O)c1ccccc1-2 (stereo not given) | – | -1.48% [at 11.4 µM] |
| O=C(c1cn(-c2ccccc2)nc1-c1cccnc1)N1CCCCC1 | inactive | – |
| CCOc1nc(-c2ccc(OC)cc2)ccc1-c1noc(-c2cc(OC)c(OC)c(OC)c2)n1 | inactive | – |
| CCOc1cc(NC(=O)c2ccco2)c(OCC)cc1NC(=O)COc1ccccc1 | inactive | – |
| COc1ccc(-c2noc(-c3cccc(OC)c3OC)n2)cc1OC | 6.31 µM (active) | – |
| O=c1c(-c2ccc(F)cc2)nc2cncnc2n1-c1ccccc1 | – | 0.918% [at 11.4 µM] |
| O=C(c1ccco1)N1CCC[C@@]2(CCN(Cc3nccs3)C2)C1 | – | 2.02% [at 11.4 µM] |
| Cc1c(NC(=O)Nc2ccccc2Cl)sc(=S)n1C | inactive | – |
| Cc1ccc2cc3cc(C(=O)N4CCCCCC4)oc3nc2c1 | 7.94 µM (active) | – |
| CCN(Cc1ccncc1)C(=O)[C@@H](CO)c1ccccc1 | inactive | – |
| O=C(c1cccc(C(=O)N2CCc3ccccc32)n1)N1CCc2ccccc21 | inactive | – |
| COC(=O)c1ccc(NC(=O)C(C)N2C(=O)c3ccccc3C2=O)cc1 (stereo not given) | inactive | – |
| COc1ccc(CCNC(=O)c2ccco2)cc1 | inactive | – |
| COc1ccccc1C(=O)n1nc(-c2ccccc2)nc1N | inactive | – |
| Cc1ccsc1C(=O)OCC(=O)c1cc2ccccc2o1 | inactive | – |
| COc1ccccc1Nc1ncc(C(C)=O)c(C)n1 | inactive | – |
| COc1ccc(N(C(=O)c2cccnc2)S(=O)(=O)c2ccc3c(c2)n(C)c(=O)n3C)cc1 | inactive | – |

| Structure (SMILES) | Potency | activity change, negative = inhibition |
| --- | --- | --- |
| O=C(Nc1ccncc1)c1c(F)cccc1F | inactive | – |
| C/C(=C\C(=O)c1cccnc1)Nc1ccc(C)c(C)c1 | 12.6 µM (active) | – |
| CCN1C(=O)/C(=C\N2CCN(c3ccccc3)CC2)SC1=S | inactive | – |
| O=C(Nc1ccc2c(c1)OCCO2)C1CCCN(c2ncccn2)C1 (stereo not given) | 10 µM (active) | – |
| CC(=O)Cc1nsc(NC(=O)c2csc3c2CCCC3)n1 | inactive | – |
| O=C1C[C@@H](O)[C@@H](O)[C@H]2[C@@H]3C(=O)N(Cc4ccc5c(c4)OCO5)C(=O)[C@@H]3CC[C@H]12 | – | 1.52% [at 11.4 µM] and -0.708% [at 11.4 µM] |
| Cc1nnc(SCc2ccc(C(=O)c3ccc(Cl)cc3)o2)n1-c1ccccc1 | 12.6 µM (active) | – |
| CCCCN(CCCC)CCC(O)c1cc2c(Cl)cc(Cl)cc2c2cc(C(F)(F)F)ccc12 (stereo not given) | inactive | – |
| COC(=O)c1[nH]c2ccccc2c1NS(=O)(=O)c1ccc(OC)cc1OC | inactive | – |
| COc1ccc(C(=O)N2CCC[C@@]3(CCN(C(=O)NC(C)C)C3)C2)cc1 | – | -0.0908% [at 11.4 µM] |
| CCOc1ccc(N2C(=O)CC(N(O)c3ccccc3)C2=O)cc1 (stereo not given) | inactive | – |
| O=C(CCCOc1ccccc1)Nc1cccc(C(=O)O)c1 | inactive | – |
| CCOc1ccc(OCc2ccc(C(=O)Nc3cccc(C)n3)o2)cc1 | inactive | – |
| Cn1c2c(c(=O)n(C)c1=O)CN(Cc1ccco1)CN2 | inactive | – |
| CCC(=O)Nc1cccc(NC(=O)c2cccnc2)c1 | inactive | – |
| Cc1cc(=O)n2c3c(cccc13)CCC2 | inactive | – |
| CN1CCN(S(=O)(=O)c2ccc(NC(=O)c3ccco3)cc2)CC1 | inactive | – |
| COc1ccc(OCC(=O)OCCN(C)C)cc1 | inactive | – |
| O=C(OC1CCOC1=O)c1ccc(-c2nc3ccccc3s2)s1 (stereo not given) | 2.51 µM (active) | – |
| COC(=O)c1cn(-c2ccccc2)nc1-c1cccnc1 | inactive | – |
| CN(c1nc2ccccc2n2c(-c3ccco3)nnc12)S(=O)(=O)c1ccccc1 | inactive | – |
| O=C1CC2(CCCCC2)Oc2ccc(OCC(=O)N3CCOCC3)cc21 | inactive | – |

| Structure (SMILES) | Potency | activity change, negative = inhibition |
| --- | --- | --- |
| O=C(Oc1ccc(-c2nc(-c3ccccn3)no2)cc1)c1ccccc1 | 2.51 µM (active) | – |
| c1ccc(-n2ncc3c(N4CCCC4)ncnc32)cc1 | 5.01 µM (active) | – |
| Cc1ccnc(N2CCC(C(=O)NC3CCCCCC3)CC2)n1 | inactive | – |
| CCCC(=O)Nc1cccc(-c2cn3ccsc3n2)c1 | 15.8 µM (active) | – |
| O=S(=O)(c1cccs1)N1CCN(Cc2ccccc2)CC1 | inactive | – |
| CCc1cccc2c3c([nH]c12)C(CC)(CC(=O)O)OCC3 (stereo not given) | inactive | – |
| CS(=O)(=O)N1CCC2(CC1)CN(Cc1cc(C(F)(F)F)cc(C(F)(F)F)c1)C2 | – | -0.965% [at 11.4 µM] |
| COc1ccc(-c2nnc(SCC(=O)c3cccs3)o2)c(OC)c1 | 12.6 µM (active) | – |
| CCCn1c(SCC(=O)Nc2c(C)cccc2C)nnc1C(C)C | inactive | – |
| COc1ccc(OCC(=O)N2CCN(C(=O)COc3ccccc3)CC2)cc1 | inactive | – |
| Cc1nn(C(=O)c2ccoc2C)c(N)c1-c1ccccc1 | 25.1 µM (active) | – |
| O=C(O)c1ccc(NC(=O)c2cccs2)cc1 | inactive | – |
| CCOC(=O)c1sc(NC(=O)c2cc(S(=O)(=O)N3CCOCC3)ccc2C)nc1C | inactive | – |
| O=c1c(-c2ccc(F)c(F)c2)nc2cncnc2n1-c1ccccc1 | – | 1.37% [at 11.4 µM] |
| Cc1nc(SCC(=O)Nc2cc(C)on2)c2c(C)c(C)sc2n1 | inactive | – |
| CCOC(=O)c1c(C)[nH]c(C(=O)COc2ccc3c(c2)OCO3)c1C | inactive | – |
| O=C(Nc1ccc(Oc2ccccc2)cc1)c1ccco1 | 15.8 µM (active) | – |
| CCc1nnc(NC(=O)c2cccs2)s1 | inactive | – |
| COc1cccc2sc(Nc3nc(C)c(C(C)=O)s3)nc12 | 5.01 µM (active) | – |
| COc1ccccc1OCCOc1ccc(/C=N/n2cnnc2)cc1 | inactive | – |
| CCCCC[C@H](O)CCCC(=O)O | inactive | – |
| Clc1ccc(Nc2nc(-c3cccs3)cs2)nc1 | inactive | – |

| Structure (SMILES) | Potency | activity change, negative = inhibition |
| --- | --- | --- |
| CN(c1ccc(C(=O)NCCC2=CCCCC2)cc1)S(C)(=O)=O | inactive | – |
| O=C(NCCc1ccc2c(c1)OCCO2)c1cc2ccccc2o1 | inactive | – |
| Cc1ccnc(-n2sc3ccccc3c2=O)n1 | 20 µM (active) | – |
| Cc1nnc(SCC(=O)N2CCc3ccccc32)n1-c1ccccc1 | inactive | – |
| Cc1ccc(Cn2ccc(NC(=O)c3cc(C(C)C)on3)n2)cc1 | inactive | – |
| CCOC(=O)N1CCC(NC(=O)c2cnn3ccccc23)CC1 | inactive | – |
| c1c2c(cc3sc(N4CCCCC4)nc13)OCCO2 | 1.58 µM (active) | – |
| CCN1C(=O)/C(=C2\SC(N3CCCCC3)=NC2=O)c2ccccc21 | 6.31 µM (active) | – |
| Cc1nn2c3ccccc3nc2n(C)c1=O | inactive | – |
| O=C1OCCC=C1[C@@H](O)CCc1ccccc1 | – | 1.7% [at 11.4 µM] |
| COc1ccc(Br)c2c1C[C@H](C(=O)O)CC2 | – | 3.64% [at 11.4 µM] |
| CCOC(=O)c1nnn(-c2nonc2OC)c1-c1ccccc1 | inactive | – |
| Cc1ccc(OCC(=O)Nc2ccc(-c3nnc(-c4ccco4)o3)cc2)cc1 | inactive | – |
| CCOc1cc2c(cc1OCC)C(C(=O)O)C(c1ccc(OC)c(O)c1)N(C)C2=O (stereo not given) | inactive | – |
| COc1ccccc1N1CCN(CCN2C(=O)c3ccccc3C(C)(C)C2=O)CC1 | inactive | – |
| COc1ccccc1-c1cc(C(=O)N2CCCCC2)no1 | 25.1 µM (active) | – |
| C/C(=C\c1ccco1)C1Nc2cccc3cccc(c23)N1 | inactive | – |
| CN1C(=O)c2ccccc2C(C(=O)NCCCN2CCCC2)C1c1c[nH]c2ccccc12 (stereo not given) | inactive | – |
| Cc1nn(Cc2ccccc2)c(Cl)c1C(=O)OC1CCOC1=O (stereo not given) | inactive | – |
| COc1cc(OC)c(C(=O)NC2CCCCCC2)cc1OC | inactive | – |
| COc1ccc2nc(NC(=O)c3ccc(Br)s3)sc2c1 | 12.6 µM (active) | – |
| CCC(=O)Nc1ccc(C(=O)CSc2nnc(CNc3ccc(Cl)cc3)o2)cc1OC | inactive | – |
